Potency and affinity values are given separately.

The subject of one test is Klebsiella pneumoniae. Particulars: Concentration 32 ug.mL-1;; ASSAY_TEST Inhibition of Bacterial Growth; detection method Absorption (OD600); MEDIA CAMHB; plate type 384well; NBS; CORNING #3640; time 18 hr.
Another test relates to Candida albicans. Particulars: Concentration 32 ug.mL-1; ASSAY_TEST Inhibition of Fungal Growth; detection method Absorption (OD530).
For a further test, the system named is Cryptococcus neoformans. Particulars: Concentration 32 ug.mL-1; ASSAY_TEST Inhibition of Fungal Growth; detection method Resazurin; Absorption (OD600-OD570); plate type 384well; NBS; CORNING #3640. Background: Alamar Blue is a resazurin reagent that responds to reducing activity.

One may read the Inhibition as the relative decrease from the control value, in per cent. For the compound `Cc1cc(F)ccc1NC(=O)Cn1nc2c(SCc3ccc(Cl)cc3)nccn2c1=O`, the Inhibition in the test with Klebsiella pneumoniae is given as 8.05%; in the test with Candida albicans, 13.65%; in the test with Cryptococcus neoformans, -20.69%.
For `COc1cccc(-n2ccn3c(SCC(=O)Nc4ccccc4F)nnc3c2=O)c1` the same measures were 7.91%, 2.83% and -12.13%.
For `Cc1ccc(NC(=O)Cn2nc3ccc(SC4CCCCC4)nn3c2=O)cc1` the same measures were -2.92%, 2.85% and -17.59%.
As for `CCOc1ccccc1NC(=O)Cn1nc2c(Sc3ccc(C)cc3C)nccn2c1=O`, the results for the Inhibition in the test on Klebsiella pneumoniae, in the test with Candida albicans and with Cryptococcus neoformans were 5.52%, -0.73% and -9.54%, respectively.
For the compound `O=C(Cn1nc2c(N3CCOCC3)nccn2c1=O)NCc1ccc(Cl)cc1`, the Inhibition is recorded as 8.43% in the test with Klebsiella pneumoniae, 3.53% in the test with Candida albicans and -3.97% in the test on Cryptococcus neoformans.
For `N#CCn1nc2n(Cc3ccccc3)c(=O)c3ccccc3n2c1=O` the same measures were 8.96%, -1.85% and -7.48%.
With `CC(C)CCn1c(=O)c2sccc2n2c(=O)n(Cc3c(F)cccc3Cl)nc12`, the results for the Inhibition in the test on Klebsiella pneumoniae, with Candida albicans and in the test on Cryptococcus neoformans were 12.18%, 9.98% and -27.55%, respectively.
Take `Cc1ccccc1CSc1nnc2c(=O)n(-c3ccc(F)cc3)ccn12`: the Inhibition with Klebsiella pneumoniae is on record as 9.44%; in the test on Candida albicans it was 1.51%; in the test on Cryptococcus neoformans it was -10.33%.
For `COC(=O)c1ccc(NC(=O)Cn2nc3c4cc(-c5ccc(Cl)cc5)nn4ccn3c2=O)cc1` the same measures were 10.1%, 2.64% and -4.53%.
For `CCc1nnc2ccc(S(=O)(=O)N(Cc3ccc(OC)c(F)c3)c3ccccc3)cn12` the same measures were -3.43%, -0.62% and -5.32%.
For the compound `O=C(CSc1nnc2n(CC3CCCO3)c(=O)c3sccc3n12)Nc1ccc(F)cc1Cl` (stereo not given), the Inhibition is 1.23% in the test with Klebsiella pneumoniae, -2.01% in the test on Candida albicans and -23.1% with Cryptococcus neoformans.
Regarding `COc1cccc(CN(c2ccc(F)cc2)S(=O)(=O)c2cccn3cnnc23)c1`, the Inhibition was -0.69% in the test on Klebsiella pneumoniae, -0.06% in the test on Candida albicans and -1.54% in the test with Cryptococcus neoformans.
Consider `COc1cccc(Sc2nc3ccccc3n3c(=O)n(CC(=O)Nc4ccc(C)cc4)nc23)c1`, for which the values for the Inhibition with Klebsiella pneumoniae, in the test with Candida albicans and with Cryptococcus neoformans were 9.1%, 4.31% and -30.42%, respectively.
For `COc1ccc(NC(=O)c2ccc3nn(CC(=O)Nc4ccc(C(C)=O)cc4)c(=O)n3c2)cc1` the same measures were 4.63%, 12.89% and -6.52%.
Regarding `COc1ccc(NC(=O)CSc2nnc3c(=O)n(-c4ccccc4)ccn23)cc1`, the Inhibition in the test on Klebsiella pneumoniae is listed as 0.2%; with Candida albicans it was 2.88%; in the test with Cryptococcus neoformans it was -4.81%.
Take `COc1ccc(C(=O)CSc2nnc3c(=O)n(-c4ccc(F)cc4)ccn23)cc1`: the Inhibition in the test with Klebsiella pneumoniae was 10.95%; with Candida albicans it was 4.42%; in the test with Cryptococcus neoformans it was -10%.
For `Cc1cc2nn(CC(=O)Nc3ccccc3)c(=O)n2c(Nc2ccc(C)c(F)c2)n1` the same measures were 9.53%, 4.54% and -5.9%.
For `Cc1ccccc1N1CCN(c2nccn3c(=O)n(CC(=O)Nc4cccc(C(C)C)c4)nc23)CC1` the same measures were 0.34%, 19.66% and -7.69%.
For `Cc1ccc(-c2cc3c4nn(CC(=O)Nc5ccc(F)cc5)c(=O)n4ccn3n2)cc1C` the same measures were -3.72%, 22.53% and -20.65%.
For `Cc1nnc2ccc(S(=O)(=O)N(Cc3ccccc3)c3ccc(F)cc3)cn12`, the results for the Inhibition in the test on Klebsiella pneumoniae, in the test on Candida albicans and in the test with Cryptococcus neoformans were 4.54%, 1.53% and -1.68%, respectively.
For `Cc1cccc(N(CC(=O)OC(C)(C)C)S(=O)(=O)c2cccn3c(C)nnc23)c1` the same measures were 8.25%, 2.37% and -7.45%.
Turning to `Cc1ccc(-c2nnc3c(=O)n(CC(=O)Nc4cc(C)cc(C)c4)c4ccccc4n23)cc1`, the values for the Inhibition in the test on Klebsiella pneumoniae, in the test with Candida albicans and in the test with Cryptococcus neoformans were 11.28%, -1.05% and -21.63%, respectively.
For `CCOc1ccc(C(=O)CSc2nnc3c(=O)n(-c4ccc(OCC)cc4)ccn23)cc1` the same measures were 14.22%, 5.82% and -6.09%.
For `CCc1ccc(N(Cc2ccccc2)S(=O)(=O)c2cccn3c(CC)nnc23)cc1` the same measures were 8.89%, 13.04% and -8.52%.
Turning to `COc1ccc(C(=O)CSc2nnc3c(=O)n(-c4ccc(F)c(F)c4)ccn23)cc1`, the Inhibition was 16.31% in the test on Klebsiella pneumoniae, 2.03% in the test with Candida albicans and -11.53% with Cryptococcus neoformans.
For `Cc1ccc(NC(=O)Cn2nc3c(SCc4ccc(Cl)cc4)nccn3c2=O)cc1F` the same measures were 7.4%, 3.39% and -12.99%.
For `O=C(Cn1nc2ccc(Sc3cccc(F)c3)nn2c1=O)Nc1ccc(Cl)cc1` the same measures were -0.35%, 14.09% and -7.49%.
For `COc1cccc(Oc2nccn3c(=O)n(CC(=O)Nc4ccccc4C(F)(F)F)nc23)c1`, the values for the Inhibition in the test on Klebsiella pneumoniae, in the test with Candida albicans and in the test with Cryptococcus neoformans were 12.08%, 1.07% and -10.15%, respectively.
Take `COc1ccccc1-n1ccn2c(SCc3ccc(C)cc3)nnc2c1=O`: the figures for the Inhibition in the test on Klebsiella pneumoniae, with Candida albicans and in the test on Cryptococcus neoformans were 5.79%, 2.57% and -9.44%, respectively.
For `Cc1c(Cl)cccc1-n1ccn2c(=O)n(Cc3cccc(F)c3)nc2c1=O` the same measures were 6.93%, 10.08% and -17.54%.

(Values after ChEMBL document CHEMBL4513146, “CO-ADD screening of Karazin Kharkiv National University (Ukraine) compounds”.)
